Assay results taken from the antibiotic and cytotoxicity screens of Wong et al. (2023).
The whole screen tested about 39,000 compounds, of which about 1,500 (3.8%) were called active. The sample as a whole holds a higher share of actives than the screen did.

system: HSkMC (human skeletal muscle cells); experiment: cytotoxicity call (relative viability < 0.9); conditions: 10 µM

Compound	cytotoxicity call
COc1ccc(S(=O)(=O)Nc2ccc3c(c2)C(=O)N([C@H](C)CO)C[C@H](C)[C@H](CN(C)C(=O)Nc2ccccc2)OCCCC[C@H](C)O3)cc1	inactive
C[C@@H]1CN([C@@H](C)CO)C(=O)c2cc(NC(=O)Nc3cccc4ccccc34)ccc2O[C@@H]1CN(C)C(=O)Nc1ccc(F)cc1	inactive
COc1ccccc1NC(=O)N(C)C[C@@H]1OCc2ccccc2-c2c(n(C)c3ccccc23)C(=O)N([C@@H](C)CO)C[C@H]1C	inactive
C[C@@H]1CN([C@@H](C)CO)C(=O)Cc2cc(NC(=O)NC3CCCCC3)ccc2O[C@H]1CN(C)Cc1ccc(C(=O)Nc2ccccc2N)cc1	inactive
C[C@@H]1CN([C@@H](C)CO)C(=O)c2cccc(NS(=O)(=O)c3cccs3)c2O[C@@H]1CN(C)C(=O)Nc1cccc2ccccc12	inactive
C[C@H]1CCCCO[C@@H](CN(C)C(=O)Nc2cccc3ccccc23)[C@@H](C)CN([C@@H](C)CO)C(=O)c2cc(NS(=O)(=O)c3cn(C)cn3)ccc2O1	active
CC(C)[Si](C#Cc1ccc(Oc2ccccc2)cc1)(O[Si](C#Cc1ccc(Oc2ccccc2)cc1)(C(C)C)C(C)C)C(C)C	inactive
C[C@H](CO)N1C[C@H](C)[C@H](CN(C)C(=O)Nc2ccc3c(c2)OCO3)Oc2ccc(NC(=O)Nc3ccc(C(F)(F)F)cc3)cc2CC1=O	inactive
COc1ccc(NC(=O)Nc2ccc3c(c2)C(=O)N([C@@H](C)CO)C[C@@H](C)[C@H](CN(C)S(=O)(=O)c2ccc(F)cc2)OCCCC[C@@H](C)O3)cc1	inactive
C[C@H]1CN([C@@H](C)CO)C(=O)Cc2cc(NS(=O)(=O)c3ccc(Cl)cc3)ccc2O[C@H]1CN(C)Cc1ccc(Oc2ccccc2)cc1	active
Cc1ccc(S(=O)(=O)N(C)C[C@H]2OCCCC[C@@H](C)Oc3ccc(NS(C)(=O)=O)cc3C(=O)N([C@H](C)CO)C[C@@H]2C)cc1	inactive
CCCCCCCCCCCCCCCC(=O)OCC(NC(=O)C(Cl)Cl)C(O)c1ccc([N+](=O)[O-])cc1 (stereo not drawn)	inactive
C[C@H](CO)N1C[C@H](C)[C@H](CN(C)Cc2ccc(Oc3ccccc3)cc2)Oc2ccc(NC(=O)Nc3cccc4ccccc34)cc2C1=O	active
CN1C(=O)c2cc(NC(=O)c3ccc(C(F)(F)F)cc3)ccc2OC[C@@H]2O[C@H](CC(=O)NC3Cc4ccccc4C3)CC[C@@H]21	inactive
C[C@@H]1CN([C@H](C)CO)C(=O)c2cc(NC(=O)Nc3cccc4ccccc34)ccc2O[C@H]1CN(C)CC1CCCCC1	inactive
C[C@H](CO)N1C[C@H](C)[C@@H](CN(C)S(C)(=O)=O)Oc2ccc(NC(=O)Nc3ccc(F)cc3)cc2CC1=O	inactive
C[C@@H]1CN([C@H](C)CO)C(=O)c2cccc(NC(=O)Nc3ccc4c(c3)OCO4)c2O[C@H]1CN(C)Cc1ccc(Oc2ccccc2)cc1	active
C[C@@H]1CN([C@@H](C)CO)C(=O)c2cccc(NC(=O)Nc3ccccc3)c2O[C@H]1CN(C)Cc1ccc(Oc2ccccc2)cc1	inactive
C[C@@H]1CN([C@@H](C)CO)C(=O)c2cccc(NS(C)(=O)=O)c2O[C@@H]1CN(C)Cc1ccc2c(c1)OCO2	inactive
C[C@@H]1CN([C@@H](C)CO)C(=O)c2cccc(NS(=O)(=O)c3ccc(F)cc3)c2O[C@H]1CN(C)S(=O)(=O)c1ccc(F)cc1	inactive
C[C@H](CO)N1C[C@H](C)[C@@H](CN(C)Cc2ccc(-c3ccccc3)cc2)Oc2ccc(NS(=O)(=O)c3cccs3)cc2C1=O	inactive

Compound	cytotoxicity call
C[C@H](CO)N1C[C@H](C)[C@@H](CN(C)Cc2ccc(C(F)(F)F)cc2)OCCCC[C@H](C)Oc2ccc(NC(=O)Nc3ccc(C(F)(F)F)cc3)cc2C1=O	inactive
CC[C@H](C)C[C@H](C)CCCCCCCCC(=O)N[C@H]1C[C@@H](O)[C@@H](NCCN)NC(=O)[C@@H]2[C@@H](O)CCN2C(=O)[C@H]([C@H](O)CCN)NC(=O)[C@H]([C@H](O)[C@@H](O)c2ccc(O)cc2)NC(=O)[C@@H]2C[C@@H](O)CN2C(=O)[C@H]([C@@H](C)O)NC1=O	inactive
O=C(C[C@@H]1C=C[C@@H](NC(=O)c2ccc(F)cc2)[C@H](CO)O1)NCc1ccncn1	inactive
NC(=O)[C@H]1[C@@H]2C(=O)O[C@@H](c3ccccc3)[C@@H](c3ccccc3)N2[C@@H](c2ccccc2OCCO)[C@]12C(=O)Nc1ccc(C#CC3=CCCCC3)cc12	active
NCC[C@H]1CC[C@H](NC(=O)c2ccccc2F)[C@H](CO)O1	inactive
C[C@@H]1O[C@@H](O[C@H]2[C@H](Oc3cc(O)c4c(c3)O[C@H](c3ccc(O)cc3)CC4=O)O[C@H](CO)[C@@H](O)[C@@H]2O)[C@H](O)[C@H](O)[C@H]1O	inactive
Cc1cc(C)c(/N=c2\scc(C)n2Cc2ccccc2)c(C)c1	inactive
Cc1ccc(S(=O)(=O)N2C[C@H](O)COC[C@H]3O[C@@H](CC(=O)N[C@@H]4CCN(Cc5ccccc5)C4)CC[C@@H]32)cc1	inactive
Cc1ccc(S(=O)(=O)Nc2ccc3c(c2)C(=O)N([C@H](C)CO)C[C@@H](C)[C@@H](CN(C)Cc2ccc(C(F)(F)F)cc2)OCCCC[C@H](C)O3)cc1	inactive
C[C@@H]1CN([C@@H](C)CO)C(=O)c2cccc(NS(=O)(=O)c3ccc(F)cc3)c2O[C@H]1CN(C)C(=O)Nc1cccc2ccccc12	active
CN1C(=O)c2cc(NC(=O)C3CCOCC3)ccc2OC[C@@H]2O[C@@H](CC(=O)NCc3ccccc3F)CC[C@@H]21	inactive
NCc1ccccc1-c1ccsc1	inactive
Cc1noc(C)c1S(=O)(=O)N(C)C[C@H]1Oc2ccc(NC(=O)Cc3ccccc3)cc2CC(=O)N([C@H](C)CO)C[C@H]1C	inactive
Cn1c(=O)c2c(nc(SCSc3nc4c(c(=O)n(C)c(=O)n4C)n3C)n2C)n(C)c1=O	inactive
CN1C(=O)c2cc(NC(=O)Cc3cccs3)ccc2OC[C@@H]2O[C@H](CC(=O)NCCCN3CCOCC3)CC[C@H]21	inactive
C[C@H]1CN([C@@H](C)CO)S(=O)(=O)c2ccc(C#Cc3cccc(F)c3)cc2O[C@@H]1CN(C)C(=O)CN1CCOCC1	inactive
COc1cc(N2CCC(N)CC2)ccc1Nc1ncc(Cl)c(-c2c[nH]c3ccccc23)n1	active
C[C@H]1CN([C@@H](C)CO)C(=O)c2cc(NC(=O)NC3CCCCC3)ccc2O[C@H]1CN(C)Cc1ccc(-c2ccccc2)cc1	inactive
C[C@@H]1CN([C@H](C)CO)S(=O)(=O)c2ccc(-c3cncnc3)cc2O[C@H]1CN(C)C(=O)Cc1ccncc1	inactive
C[C@@H]1CN([C@@H](C)CO)C(=O)c2cccc(NS(=O)(=O)c3ccc(Cl)cc3)c2O[C@H]1CN(C)Cc1ccc(-c2ccccc2)cc1	inactive
COc1cccc2c1C(=O)c1c(O)c3c(c(O)c1C2=O)C[C@@](O)(C(=O)CO)C[C@@H]3O[C@H]1C[C@H](N)[C@H](O)[C@H](C)O1	active

Compound	cytotoxicity call
C[C@@H]1CN([C@H](C)CO)C(=O)c2cc(C#Cc3ccccn3)cnc2O[C@@H]1CN(C)C(=O)CCN1CCCCC1	inactive
C[C@@H]1CN([C@@H](C)CO)C(=O)c2c(c3ccccc3n2C)-c2ccccc2CO[C@H]1CN(C)C(=O)c1cc(Cl)cc(Cl)c1	inactive
O=C(c1cccnc1)N1C[C@H]2[C@@H](c3ccccc31)[C@@H](CO)N2C(=O)CN1CCOCC1	inactive
COc1cccc(NC(=O)N2C[C@@H](O)COC[C@@H]3O[C@@H](CC(=O)NCc4ccccc4F)CC[C@H]32)c1	inactive
C[C@H](CO)N1C[C@H](C)[C@@H](CN(C)Cc2ccccc2)Oc2ccc(NC(=O)Nc3ccc(C(F)(F)F)cc3)cc2CC1=O	active
COc1ccc(NC(=O)N(C)C[C@@H]2Oc3c(NS(C)(=O)=O)cccc3C(=O)N([C@@H](C)CO)C[C@@H]2C)cc1	inactive
C[C@@H]1CN([C@@H](C)CO)C(=O)c2cc(NS(C)(=O)=O)ccc2O[C@H]1CN(C)Cc1ccc(C(=O)Nc2ccccc2N)cc1	inactive
COc1ccc2c(c1)C(=O)C(=O)N2	inactive
C[C@@H]1CN([C@@H](C)CO)C(=O)c2cc(NC(=O)Nc3ccc4c(c3)OCO4)ccc2O[C@@H](C)CCCCO[C@@H]1CN(C)Cc1ccc(C(F)(F)F)cc1	inactive
C[C@@H]1CN([C@@H](C)CO)S(=O)(=O)c2ccc(C#Cc3ccccc3F)cc2O[C@@H]1CN(C)C(=O)Cc1cccnc1	inactive
COc1ccc(NC(=O)Nc2ccc3c(c2)C(=O)N([C@@H](C)CO)C[C@@H](C)[C@@H](CN(C)Cc2ccc(C(=O)Nc4ccccc4N)cc2)O3)cc1	inactive
C[C@H](CO)N1C[C@H](C)[C@H](CN(C)S(=O)(=O)c2cn(C)cn2)OCCCC[C@H](C)Oc2ccc(NC(=O)Nc3ccc(C(F)(F)F)cc3)cc2C1=O	inactive
C[C@@H]1CN([C@H](C)CO)C(=O)c2cc(NC(=O)c3ccncc3)ccc2O[C@H]1CN(C)S(=O)(=O)c1ccc(F)cc1	inactive
O=C(C1=C[C@H](c2ccsc2)C[C@H](OCCCCO)O1)N1CCN(Cc2ccc3c(c2)OCO3)CC1	inactive
C[C@H]1CN([C@@H](C)CO)C(=O)Cc2cc(NS(=O)(=O)c3ccc(F)cc3)ccc2O[C@@H]1CN(C)Cc1ccc(Cl)c(Cl)c1	inactive
C[C@@H]1CN([C@@H](C)CO)C(=O)c2cc(NC(=O)Nc3ccc(F)cc3)ccc2O[C@@H](C)CCCCO[C@@H]1CN(C)CC1CCCCC1	active
C[C@H](CO)N1C[C@H](C)[C@@H](CN(C)Cc2ccc(C(F)(F)F)cc2)Oc2c(NS(=O)(=O)c3ccc(Cl)cc3)cccc2C1=O	inactive
Cc1c(-c2c(-c3ccc(F)o3)sc3ncnc(O[C@H](Cc4ccccc4OCc4ccnn4CC(F)(F)F)C(=O)O)c23)ccc(OCCN2CCN(C)CC2)c1Cl	active
CCS(=O)(=O)N(C)C[C@@H]1OCc2ccccc2-c2c(n(C)c3ccccc23)C(=O)N([C@@H](C)CO)C[C@@H]1C	inactive
Cc1ccc(S(=O)(=O)Nc2ccc3c(c2)CC(=O)N([C@H](C)CO)C[C@@H](C)[C@@H](CN(C)Cc2ccc(C(F)(F)F)cc2)O3)cc1	active
Cc1ccc(S(=O)(=O)N(C)C[C@@H]2Oc3ccc(NS(=O)(=O)c4c(C)noc4C)cc3CC(=O)N([C@H](C)CO)C[C@H]2C)cc1	inactive
